This passage reports outcome and Potency results from PubChem BioAssay (Tox21).

A short description of test [1]: qHTS assay to identify small molecule HDAC inhibitors - cell viability counter screen (AID 1259365). Further: series mostly up to about 92 µM; nearly all actives have a fitted effect of over 50% in size. In short, it runs like this:
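CellTiter-Glo luminescence (30 min, room temperature) reported viability after a 2 h compound exposure at 37 C. Cells: wild-type HCT-116, 1,500 per well, seeded the night before.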
A general note: Quantitative high-throughput screening tests each substance at several concentrations.

Test [2] in a line: qHTS assay to identify small molecule agonists of the sonic hedgehog signaling (Shh) pathway - cell viability counter screen (AID 1259366). Further: nearly all actives have a fitted effect of over 50% in size. Put shortly:
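Cytotoxicity counter screen: CellTiter-Fluor reagent added after 23 h compound exposure, then 1 h at 37C and fluorescence read. Cells were 3T3 Gli1-Luc, seeded 2,000 per well and dosed 4 h post-plating.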

Test [3] in a line: qHTS assay to identify small molecule antagonists of the sonic hedgehog signaling (Shh) pathway - cell viability counter screen (AID 1259367). Further: nearly all actives have a fitted effect of over 55% in size. In short, it runs like this: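 NIH/3T3-derived Gli1-Luc reporter cells, 2,000/well, plated 4 hr before compound addition, then stimulated with conditioned medium for 24 hr at 37C. Viability measured in the same wells by CellTiter-Fluor fluorescence, reagent added at 23 hr for 1 hr.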

Test [4] is described as follows: qHTS assay to identify small molecule antagonists of the sonic hedgehog signaling (Shh) pathway (AID 1259369; calls by dose curve; further: nearly all actives have a fitted effect of over 45% in size). In short, it runs like this: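 NIH/3T3-derived Gli1-Luc reporter cells plated 4 h, dosed with compound, then stimulated with conditioned medium for 24 h at 37 C. Firefly luciferase luminescence read after 30 min with detection reagent at room temperature.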

Test [5] addresses Estrogen receptor beta (Homo sapiens) (UniProt Q92731). The test can be described thus: qHTS assay to identify small molecule agonists of the estrogen receptor beta (ER-beta) signaling pathway (AID 1259377; active means well fitted activation curve with a large enough effect in the signal ratio in the repeat runs, not every such curve was filed as active; the % refers to the signal ratio). In short, it runs like this: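 Ratiometric beta-lactamase FRET read-out came after 2 h substrate loading at room temperature. It followed 16 h compound treatment at 37C of GripTite HEK293T cells carrying a UAS-bla reporter, plated in 2% charcoal-stripped FBS medium.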

Test [6] shares this target. Briefly: qHTS assay to identify small molecule antagonists of the estrogen receptor beta (ER-beta) signaling pathway (AID 1259378; active means well fitted inhibition curve with a large enough effect in the signal ratio in the repeat runs, not every such curve was filed as active; the % refers to the signal ratio). In short, it runs like this: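 ER-beta-UAS-bla HEK293T cells in 2% charcoal-stripped FBS medium treated with compound plus 1nM final 17-beta-estradiol for 16 hr at 37C. Beta-lactamase reporter read by FRET substrate fluorescence after 2 hours at room temperature.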

A short description of test [7]: qHTS assay to identify small molecule agonists of the androgen receptor (AR) signaling pathway in the presence of an antagonist - cell viability counter screen (AID 1259379).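 Further: MDA-kb2 human breast cancer cells carrying an MMTV luciferase reporter; series mostly up to about 92 µM; nearly all actives have a fitted effect of over 25% in size.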 Put shortly:
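MDA-kb2 cells (MMTV-luciferase, AR/GR), 3,000/well, 5 h attachment, then 3.0 µM nilutamide (final) and compounds at 15 concentrations. Viability by CellTiter-Fluor fluorescence after 16 h at 37 °C, 0% CO2, in the reporter wells.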

Test [8] in a line: qHTS assay to identify small molecule agonists of the estrogen receptor beta (ER-beta) signaling pathway - cell viability counter screen (AID 1259380). Further: nearly all actives have a fitted effect of over 30% in size. In short, it runs like this:
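ER-beta-UAS-bla HEK293T cells in medium with 2% charcoal-stripped FBS, pre-incubated 6 hr, then treated 16 hr at 37C. Cytotoxicity read in the same wells by CellTiter-Glo luminescence after 30 min at room temperature.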

Test [9] in a line: qHTS assay to identify small molecule antagonists of the estrogen receptor beta (ER-beta) signaling pathway - cell viability counter screen (AID 1259382). Further: series mostly up to about 92 µM; nearly all actives have a fitted effect of over 55% in size. In short, it runs like this:
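ER-beta-UAS-bla HEK293T cells in 2% charcoal-stripped FBS medium, treated with compound plus 1 nM 17-beta-estradiol for 16 h at 37C. Viability read by CellTiter-Glo luminescence after 30 min at room temperature in the same wells.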

Test [10] addresses Thyrotropin receptor (Homo sapiens) (UniProt P16473). Briefly: qHTS assay to identify small molecule antagonists of the thyroid stimulating hormone receptor (TSHR) signaling pathway (AID 1259385; calls by dose curve; further: nearly all actives have a fitted effect of over 20% in size). Put shortly:
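TSHR-HEK293 cells (800/well) plated 18 h, then compounds with Ro20-1724 and TSH at 1.5 ng/mL final, 30 min at room temperature. cAMP quantified by HTRF (cAMP-d2/anti-cAMP-cryptate, 1 h); 15 concentrations in triplicate.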

Test [11] is described as follows: qHTS assay to identify small molecule agonists of the estrogen receptor alpha (ER-alpha) signaling pathway in the presence of an antagonist - cell viability counter screen (AID 1259386).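 Further: series mostly up to about 92 µM; cells exposed to compounds for 22 h at 37 °C before the viability read; nearly all actives have a fitted effect of over 30% in size.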 Put shortly: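 Cell viability in VM7Luc4E2 cells (endogenous full-length ER-alpha) measured by CellTiter-Fluor fluorescence in the same wells as the luciferase screen. Cells pre-cultured 5 days in charcoal-stripped serum, then treated 22 h with compounds at 15 concentrations plus 10.0nM ICI-182,780.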

Test [12] deals with Progesterone receptor (Homo sapiens) (UniProt P06401). Briefly: qHTS assay to identify small molecule agonists of the progesterone receptor (PR) signaling pathway (AID 1346784; calls by dose curve; further: nearly all actives have a fitted effect of over 30% in size). In short, it runs like this:
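Agonist qHTS: compounds pinned onto 3,000 PR-UAS-bla HEK 293T cells per well in charcoal-stripped serum medium, 16hr at 37C, then beta-lactamase activity measured by LiveBLAzer FRET fluorescence after 2 hours at room temperature.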

The target is the same in test [13]. The test can be described thus: qHTS assay to identify small molecule antagonists of the progesterone receptor (PR) signaling pathway (AID 1346795; active means well fitted inhibition curve with a large enough effect in the signal ratio in the repeat runs, not every such curve was filed as active; the % refers to the signal ratio; further: potency means the concentration at half of the fitted maximal effect). Put shortly: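 Antagonist mode with agonist R5020 at 1 nM final and 16 hr incubation at 37C. Reporter was beta-lactamase driven by UAS in HEK293T (PR-UAS-bla), 2% charcoal-stripped serum; signal from LiveBLAzer FRET substrate, 2 hr at room temperature.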

Test [14] has as its target Estrogen receptor (Homo sapiens) (UniProt P03372). Briefly: qHTS assay to identify small molecule agonists of the estrogen receptor alpha (ER-alpha) signaling pathway in the presence of an antagonist (AID 1259383; calls by dose curve; further: top concentration of the series differs between compounds; nearly all actives have a fitted effect of over 15% in size). Put shortly:
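VM7Luc4E2 cells express endogenous full-length ER-alpha with an ERE-luciferase reporter and were hormone-deprived for 5 days. Compounds at 15 concentrations were added with 10.0nM ICI-182,780 for 22hr at 37C. Luminescence was read with ONE-Glo.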

Test [15] can be described thus: qHTS assay to identify small molecule antagonists of the progesterone receptor (PR) signaling pathway - cell viability counter screen (AID 1346798). Further: series mostly up to about 92 µM; nearly all actives have a fitted effect of over 50% in size. Put shortly:
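Cytotoxicity read as CellTiter-Glo luminescence (30 min, room temperature) in the same wells as the beta-lactamase readout. HEK293T PR-UAS-bla cells in charcoal-stripped 2% FBS received compound and R5020, then 16 h at 37C, 5% CO2.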

A short description of test [16]: qHTS assay to identify small molecule agonists of the progesterone receptor (PR) signaling pathway - cell viability counter screen (AID 1346799; calls by dose curve; further: nearly all actives have a fitted effect of over 45% in size). In short, it runs like this:
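Cytotoxicity measured by CellTiter-Glo luminescence (30 min, RT) in the same wells as the PR beta-lactamase agonist read. Those HEK293T cells had 16 h compound treatment at 37 C in 2% charcoal-stripped FBS medium.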

Test [17] in a line: qHTS assay to identify small molecule agonists of the sonic hedgehog signaling (Shh) pathway (AID 1259368; calls by dose curve;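 further: NIH/3T3-derived 3T3Gli1-Luc cells carrying a stable Gli1-driven firefly luciferase reporter; series mostly up to about 92 µM; nearly all actives have a fitted effect of over 15% in size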). Put shortly:
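NIH/3T3-derived 3T3Gli1-Luc cells with stably integrated Gli1-driven firefly luciferase, 2,000 cells/well, compounds added after 4 hr. Incubated 24 hr at 37C, 5% CO2; luminescence read after 30 min with luciferase reagent at room temperature.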

A short description of test [18]: qHTS assay to identify small molecule agonists or antagonists of the thyroid stimulating hormone receptor (TSHR) signaling pathway - wild type cell line counter screen (AID 1259384; calls by dose curve). Put shortly:
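Wild-type Hek293 cells, 800/well, 18 h at 37C, then compound with Ro20-1724 for 30 min RT. cAMP by HTRF (cAMP-d2/anti-cAMP cryptate), 1 h RT, fluorescence read. 15 concentrations, triplicates.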

The structures appear in SMILES notation. Values without a mark were called inactive. Records with an inconclusive call do not appear. Activity calls are given as the source filed them. Unless noted, the call rests on the fitted dose curve; in most records, active means well fitted curve in the direction sought with a large enough effect in the repeat runs; inconclusive means weak or mixed curves; inactive means no such curve, though single readings can be large; an effect the other way counts as inactive or inconclusive.

Estrogen receptor beta (Homo sapiens), sequence (Q92731 whole entry, looked up): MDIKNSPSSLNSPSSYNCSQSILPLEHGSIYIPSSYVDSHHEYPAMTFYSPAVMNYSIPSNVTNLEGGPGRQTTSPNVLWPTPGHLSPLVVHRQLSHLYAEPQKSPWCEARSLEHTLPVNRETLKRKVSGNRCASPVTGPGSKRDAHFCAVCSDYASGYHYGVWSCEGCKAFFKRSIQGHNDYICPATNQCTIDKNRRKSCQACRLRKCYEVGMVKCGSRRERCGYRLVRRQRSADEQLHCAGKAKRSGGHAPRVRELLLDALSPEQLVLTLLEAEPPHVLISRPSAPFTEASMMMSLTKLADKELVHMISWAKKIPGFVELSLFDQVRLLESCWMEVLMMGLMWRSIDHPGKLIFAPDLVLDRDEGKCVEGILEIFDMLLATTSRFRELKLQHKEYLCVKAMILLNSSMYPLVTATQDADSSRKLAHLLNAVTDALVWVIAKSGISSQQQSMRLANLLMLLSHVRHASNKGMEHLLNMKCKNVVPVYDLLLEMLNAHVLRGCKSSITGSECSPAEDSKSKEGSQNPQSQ
Thyrotropin receptor (Homo sapiens), sequence (P16473 whole entry, looked up): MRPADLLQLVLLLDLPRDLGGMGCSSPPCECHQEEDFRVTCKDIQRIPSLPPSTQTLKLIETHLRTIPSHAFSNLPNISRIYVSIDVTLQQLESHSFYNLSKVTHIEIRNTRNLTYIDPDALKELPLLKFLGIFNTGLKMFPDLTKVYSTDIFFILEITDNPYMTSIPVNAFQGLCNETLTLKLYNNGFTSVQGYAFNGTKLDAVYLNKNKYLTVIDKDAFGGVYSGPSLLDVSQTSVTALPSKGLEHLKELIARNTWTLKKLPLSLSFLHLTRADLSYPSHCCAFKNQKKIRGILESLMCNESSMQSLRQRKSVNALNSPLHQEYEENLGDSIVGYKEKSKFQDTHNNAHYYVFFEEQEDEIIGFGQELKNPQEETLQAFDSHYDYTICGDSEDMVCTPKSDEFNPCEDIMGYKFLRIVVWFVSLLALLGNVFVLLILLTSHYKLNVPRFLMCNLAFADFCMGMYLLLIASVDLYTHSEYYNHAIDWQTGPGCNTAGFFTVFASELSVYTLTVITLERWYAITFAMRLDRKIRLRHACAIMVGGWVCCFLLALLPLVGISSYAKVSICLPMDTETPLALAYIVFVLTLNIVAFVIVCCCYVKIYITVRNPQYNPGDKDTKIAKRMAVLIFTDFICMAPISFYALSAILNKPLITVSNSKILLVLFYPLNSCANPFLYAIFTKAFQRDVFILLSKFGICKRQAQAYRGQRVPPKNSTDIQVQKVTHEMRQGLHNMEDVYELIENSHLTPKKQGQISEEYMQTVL
Estrogen receptor (Homo sapiens), sequence (P03372 whole entry, looked up): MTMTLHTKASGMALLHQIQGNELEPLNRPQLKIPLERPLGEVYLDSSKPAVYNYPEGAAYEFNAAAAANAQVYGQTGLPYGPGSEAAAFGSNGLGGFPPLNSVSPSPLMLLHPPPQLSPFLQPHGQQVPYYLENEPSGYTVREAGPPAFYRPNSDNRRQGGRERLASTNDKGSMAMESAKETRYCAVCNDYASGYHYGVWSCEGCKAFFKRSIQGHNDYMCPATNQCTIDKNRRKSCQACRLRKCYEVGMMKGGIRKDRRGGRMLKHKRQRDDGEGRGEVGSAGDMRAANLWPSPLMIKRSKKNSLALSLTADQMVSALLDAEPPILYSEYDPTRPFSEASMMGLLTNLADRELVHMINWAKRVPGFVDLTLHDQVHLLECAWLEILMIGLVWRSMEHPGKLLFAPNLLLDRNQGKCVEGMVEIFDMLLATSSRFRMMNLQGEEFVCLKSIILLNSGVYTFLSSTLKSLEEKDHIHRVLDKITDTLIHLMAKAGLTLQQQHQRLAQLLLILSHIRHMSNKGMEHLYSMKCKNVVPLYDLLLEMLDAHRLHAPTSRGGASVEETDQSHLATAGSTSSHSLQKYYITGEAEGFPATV
Progesterone receptor (Homo sapiens), sequence (P06401 whole entry, looked up): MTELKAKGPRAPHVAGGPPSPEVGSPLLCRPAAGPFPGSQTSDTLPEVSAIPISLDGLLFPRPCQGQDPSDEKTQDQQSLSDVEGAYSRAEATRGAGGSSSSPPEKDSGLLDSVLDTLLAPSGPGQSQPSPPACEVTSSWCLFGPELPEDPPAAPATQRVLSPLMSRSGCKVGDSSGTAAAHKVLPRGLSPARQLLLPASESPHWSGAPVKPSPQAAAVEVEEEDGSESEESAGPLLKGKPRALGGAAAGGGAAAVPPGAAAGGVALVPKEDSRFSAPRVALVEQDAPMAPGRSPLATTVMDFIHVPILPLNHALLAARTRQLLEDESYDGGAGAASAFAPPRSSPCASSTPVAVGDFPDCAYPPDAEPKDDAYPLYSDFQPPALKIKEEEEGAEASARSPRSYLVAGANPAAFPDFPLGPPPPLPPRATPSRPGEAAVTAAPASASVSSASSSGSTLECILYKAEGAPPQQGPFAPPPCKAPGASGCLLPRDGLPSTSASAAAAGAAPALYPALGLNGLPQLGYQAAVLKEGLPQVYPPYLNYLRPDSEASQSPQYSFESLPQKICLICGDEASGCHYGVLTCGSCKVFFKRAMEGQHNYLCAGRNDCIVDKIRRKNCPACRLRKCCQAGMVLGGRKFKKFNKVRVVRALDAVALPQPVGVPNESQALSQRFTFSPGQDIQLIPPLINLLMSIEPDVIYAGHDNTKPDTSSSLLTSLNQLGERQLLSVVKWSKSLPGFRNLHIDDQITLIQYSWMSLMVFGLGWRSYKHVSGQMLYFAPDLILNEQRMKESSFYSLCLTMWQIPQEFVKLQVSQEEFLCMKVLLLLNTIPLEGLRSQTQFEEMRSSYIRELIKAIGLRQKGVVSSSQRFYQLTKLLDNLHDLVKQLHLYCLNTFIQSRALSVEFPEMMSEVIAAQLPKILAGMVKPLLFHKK

For the compound `C=C(C)[C@@H]1CC=C(C)C(=O)C1`, the outcome in [1], in test [2], in test [3], in test [7], in test [8] and in [9] was inactive. Moreover, the compound was classed as inactive in [10] and in test [11]. In addition, the Potency entry in test [4], in test [5], in test [6], in test [12] and in test [13] was “inactive” in each case.

As to `Cc1ncc([N+](=O)[O-])n1CC(C)O` (configuration not stated), the call in test [1], in test [3], in [7], in test [8], in test [9] and in [11] was inactive. Besides, the result in test [15] and in test [16] was inactive. Moreover, the Potency entry in test [4], in test [5], in test [6], in test [14], in [12] and in test [13] was “inactive” throughout.

`CN1CCOC(c2ccccc2)c2ccccc2C1` (configuration not stated): the result in test [1], in [3], in [17], in [7], in [8] and in test [9] was inactive. Besides, the outcome in [10], in [11], in [15] and in test [16] was inactive. Moreover, the Potency entry in test [4], in test [5], in test [6], in test [12] and in test [13] was “inactive” in each case.

As to `c1ccc(B(c2ccccc2)c2ccccc2)cc1`, the result in [1], in [2], in [3], in [17], in [7] and in test [9] was inactive. The outcome in test [11], in [15] and in test [16] was inactive. Moreover, the Potency result in test [4] and in test [12] was “inactive” in each case. Moreover, the Potency in [13] is 54.4 µM (active).

Take `CCN(CC)CCN`: the outcome in test [1], in [2], in test [3], in test [17], in test [7] and in [9] was inactive. Moreover, the compound was classed as inactive in [18], in test [10], in test [11] and in test [16]. The Potency result in test [4], in test [5], in [6] and in test [13] was “inactive” throughout.

As to `Cc1cc(C)c(C(=O)O)c(C)c1`, the compound was called inactive in test [1], in test [2], in test [3], in [17], in test [7] and in [8]. Also, the compound was called inactive in [9], in [18], in test [10], in test [11], in test [15] and in test [16]. For the same compound, the Potency entry in [4], in test [5], in [6] and in test [13] was “inactive” each time.

For the compound `C/C(CC(C)C)=N\O`, the compound was classed as inactive in test [1], in test [3], in test [7], in [9], in [18] and in test [10]. Besides, the outcome in test [11], in [15] and in test [16] was inactive. Moreover, the Potency entry in [4], in test [5], in test [6], in test [14], in test [12] and in test [13] was “inactive” throughout.

On to `CC1(C)[C@H]2CC[C@](C)(C2)[C@H]1O`, for which the result in test [1], in test [2], in test [3], in [17], in [7] and in test [9] was inactive. Also, the call in test [18], in [10], in [15] and in [16] was inactive. The Potency entry in [4], in [6], in test [14], in test [12] and in test [13] was “inactive” in each case.

Take `Cc1ccccc1C(N)=O`: the outcome in [1], in [2], in test [7], in [9], in test [10] and in test [11] was inactive. The result in [15] and in [16] was inactive. The Potency result in [4], in test [5], in [6], in test [14] and in test [13] was “inactive” in each case.
